The text below walks through data of PubChem BioAssay AID588453 (National Center for Advancing Translational Sciences (NCATS), 2011).

Out of some 390,000 compounds screened, about 4,000 (1%) were called active. Roughly 4% stayed inconclusive and do not appear here. Shown is part of a subset that was picked to be rich in actives. Unmarked numbers belong to inactive results. Calls follow the shape of the dose curve; as a rule, active = well fitted inhibition curve with a large enough effect; inconclusive = small, poorly fitted or top-dose-only effect; inactive = no such curve, though single readings can be large or run the other way.
% is scaled to controls: 0 for no effect and ±100 for the full control effect; potency is read from the fitted curve at half-maximal effect.

Sequence of Thioredoxin reductase 1, cytoplasmic (Rattus norvegicus) (O89049 whole entry, looked up): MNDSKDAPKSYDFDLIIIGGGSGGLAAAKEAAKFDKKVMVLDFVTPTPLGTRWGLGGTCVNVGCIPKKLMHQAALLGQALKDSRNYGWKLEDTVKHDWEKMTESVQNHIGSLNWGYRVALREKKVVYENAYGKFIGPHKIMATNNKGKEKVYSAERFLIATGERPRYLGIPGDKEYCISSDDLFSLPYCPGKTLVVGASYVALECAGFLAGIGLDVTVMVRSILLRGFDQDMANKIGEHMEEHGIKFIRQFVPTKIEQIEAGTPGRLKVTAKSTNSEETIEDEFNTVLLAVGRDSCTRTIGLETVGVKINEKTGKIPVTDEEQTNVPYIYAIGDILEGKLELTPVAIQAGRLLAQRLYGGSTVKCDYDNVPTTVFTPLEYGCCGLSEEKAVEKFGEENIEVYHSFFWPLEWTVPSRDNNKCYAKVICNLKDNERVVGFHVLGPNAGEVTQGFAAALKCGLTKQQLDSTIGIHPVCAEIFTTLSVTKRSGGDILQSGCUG

This assay concerns the target Thioredoxin reductase 1, cytoplasmic (Rattus norvegicus) (UniProt O89049). The assay can be described thus: qHTS Assay for Inhibitors of Mammalian Selenoprotein Thioredoxin Reductase 1 (TrxR1): qHTS. Also: nearly all actives have a fitted effect of over 65% in size. To be noted: recombinant rTrxR1, NADPH fluorescence consumption, selenite substrate; series mostly up to 114 µM; activity change, negative = inhibition: at the top concentration. An outline of the steps:
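Rat TrxR1 (90 nM in the dispensed reagent) was pre-reduced with 400 uM NADPH for 5 min at room temperature, then incubated with compound for 15 min. After 400 uM selenite was added, NADPH fluorescence (Ex 340/Em 450 nm) was followed for 8 min.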
(In general: Quantitative high-throughput screening tests each substance at several concentrations.)
On to `CC1CCC2(CC1)N=C(c1ccccc1)C(=O)N2CC(=O)Nc1ccc(F)c(Cl)c1` (stereo not given), for which the “activity change, negative = inhibition” value is -10.4%. Take `Cc1cc(NC(=O)CCS(=O)(=O)c2ccc(F)cc2)no1`: the Potency was 44.7 µM (active).

Consider `C/C=C(\C)C(=O)N1CC2(CC(c3cccc(NC(=O)CCCCC)c3)=NO2)C[C@@H]1C(N)=O` (stereo not given in full), for which the “activity change, negative = inhibition” value is -4.01% [at 57.1 µM].

Consider `Nc1ccccc1N`, for which the “activity change, negative = inhibition” value was 14.3%.

As to `COc1ccc(-c2nc3nc(C)cc(C)n3c2Nc2c(C)cccc2C)cc1`, the “activity change, negative = inhibition” value is 5.66%. In the case of `Cc1ccc(Cl)cc1NC(=O)CSc1nccn1C`, the “activity change, negative = inhibition” value is 30% [at 57.1 µM]. For the molecule `CCCOc1ccc(N2C(=O)CC(N(CCc3ccc(S(N)(=O)=O)cc3)C(C)=O)C2=O)cc1` (stereo not given), the “activity change, negative = inhibition” value was 10.5%.

In the case of `COc1cc(C(=S)N2CCOCC2)cc(OC)c1OC(=O)c1ccc([N+](=O)[O-])cc1[N+](=O)[O-]`, the “activity change, negative = inhibition” value was 7.04% [at 57.1 µM]. Consider `CCN(CC)/[N+]([O-])=N/Oc1cc(O/[N+]([O-])=N/N2CCCC2CO)c([N+](=O)[O-])cc1[N+](=O)[O-]` (stereo not given), for which the “activity change, negative = inhibition” value is 27.8%. On to `O=C1c2ccccc2C(=O)N1CCOc1ccc(F)cc1`, for which the “activity change, negative = inhibition” value was 17.5%. `Cc1ccccc1-c1nc(CS(=O)(=O)CC(=O)Nc2cc(Cl)cc(Cl)c2)c(C)o1`: the “activity change, negative = inhibition” value is 6.11%. Take `Cc1cccc(NC(=O)Cn2cc(S(=O)(=O)Cc3ccccc3Cl)c3ccccc32)c1`: the “activity change, negative = inhibition” value is 15.8%. Still for that read-out and setting: to `COc1cc2[nH]c(=S)n(CCN3CCCCC3C)c(=O)c2cc1OC` (stereo not given) belongs 7.7%. As for `COc1ccc(C=C(C#N)C#N)c(CSc2ccccn2)c1`, the Potency is 11.2 µM (active). As for `CCOC(=O)N1CCc2c(sc3c2c(=O)n(-c2ccc(CC)cc2)c(=O)n3C)C1`, the “activity change, negative = inhibition” value is -6.6%. Take `COc1ccc(C(C)=O)cc1COC(=O)Cn1cnc2ccccc2c1=O`: the Potency is 17.8 µM (active). As for `CCOC(=O)N1CCN(c2cc(C)c([N+](=O)[O-])cc2F)CC1`, the “activity change, negative = inhibition” value is 9.84% [at 57.1 µM]. For the molecule `CCn1c(SCC(=O)NNC(=O)c2ccc(OC)cc2)nnc1C(C)C`, the “activity change, negative = inhibition” value is 23.6% [at 57.1 µM]. On the same count and under the same terms, to `COc1ccc(Cl)cc1NC(=O)CSc1nc(-c2cccs2)cc(C(F)(F)F)n1` belongs 15.6%; to `O=C(c1cnn2c1NC(=C1CC1)C=C2C(F)F)N1CCc2ccccc2C1`, -19.6%.

Turning to `C(=Nc1ccc(/C=C/c2ccnc3ccccc23)cc1)c1cc2c3c(c1)CCCN3CCC2`, the “activity change, negative = inhibition” value is -19.7%. As for `COc1ccc(NS(=O)(=O)c2cc(NC(=O)CC(=O)c3ccc([N+](=O)[O-])cc3)ccc2C)cc1`, the “activity change, negative = inhibition” value is 8.24%.

On to `N#C/C(=C/c1ccc(N2CCOCC2)o1)C(=O)N1CCOCC1`, for which the Potency was 50.1 µM (active). Regarding `CCc1cc2c(cc3c(=O)n(CC(=O)NCCc4ccc(OC)c(OC)c4)ncn32)s1`, the “activity change, negative = inhibition” value was 5.4%. Turning to `O=C(NC(=S)NC1CCSC1=O)c1ccccc1F` (stereo not given), the “activity change, negative = inhibition” value is 9.7%. On the same count and under the same terms, the value for `Cc1nc2ccc(S(=O)(=O)N(CC(=O)Nc3ccc(F)cc3)Cc3ccccc3)cc2s1` was 7.96% [at 57.1 µM].

Regarding `COc1ccc(CCNC(=O)CCCn2c(=O)c3ccccc3n(Cc3ccc(F)cc3Cl)c2=O)cc1OC`, the “activity change, negative = inhibition” value was 13.4%. Turning to `COc1ccccc1/C=C/C(=O)NC(=S)N1CCOCC1`, the “activity change, negative = inhibition” value is 18.3% [at 57.1 µM]. With `O=C1/C(=C\c2cccnc2)CN(Cc2ccccc2)C/C1=C\c1cccnc1`, the Potency was 50.1 µM (active). Turning to `CCOC(=O)N1CCN(C(c2cccnc2)c2ccc3cccnc3c2O)CC1` (stereo not given), the Potency was 0.398 µM (active).
